EPAC1 antag – blocks human EPAC1 exchange factor | EPAC1 GEF assay, Rap1b-BODIPY-GDP exchange fluorescence | O95398 | 0.14% of 360,000 active | AID 720709 | Potency, µM (top dose mostly 115 µM), usual class: inhibitors; note: nearly all actives have a fitted effect of over 50% in size
EPAC2 antagonist – blocks human EPAC2 exchange factor | Q8WZA2 | EPAC2 GEF exchange of Rap1B-BODIPY-GDP, fluorescence | Potency, µM (doses to about 114 µM), hits mostly inhibitors | 0.18% of 360,000 active; note: nearly all actives have a fitted effect of over 45% in size
USP1 inh – inhibitors of human USP1/UAF1 deubiquitinase. AID 743255. Potency, µM (doses to about 57.1 µM), hits mostly inhibitors. 0.23% of 390,000 active. O94782. recombinant USP1/UAF1, Ub-Rhodamine cleavage fluorescence; note: nearly all actives have a fitted effect of over 60% in size
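In this screen, compounds sit with the deubiquitinase complex (1nM) for 15 min at room temperature before Ub-Rho is added at 150nM final. Fluorescence rise is then followed for 6 reads every 60 seconds.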
EPAC2 ag – activates human EPAC2 exchange factor | Q8WZA2 | EPAC2 activation, biochemical qHTS; response scale: 100% = 6.5 mM cAMP response | Potency, µM (highest dose often 154 µM), hits mostly activators | 0.079% of 360,000 active | AID 720711; note: nearly all actives have a fitted effect of over 50% in size
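Exchange assay: 100 nM EPAC2 with 250 nM Rap1B-BODIPY-GDP and 50 uM GDP. Fluorescence (ex 480/em 540 nm) read every 5 min for 30 min at room temperature. Data normalized to 6.5 mM cAMP as agonist control.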
EPAC1 ag – activates human EPAC1 exchange factor. O95398. EPAC1 agonist qHTS, biochemical assay; response scale: 100% = response to 6.5 mM cAMP. Potency, µM (highest dose often 154 µM), hits mostly activators. 0.073% of 360,000 active; note: nearly all actives have a fitted effect of over 60% in size
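EPAC1 100 nM, Rap1B–BODIPY-GDP 250 nM, unlabeled GDP 50 uM; compound titration; 5 min RT; kinetic read ex480/em540 at 5-min intervals ×30 min; data normalized to 6.5 mM cAMP agonist control.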
Large screens that a line does not name were inactive. Hits are enriched below; roughly 0.44% of the tested compounds scored in any of these assays. Calls come from the whole dose curve; as a rule, active = well fitted curve in the direction sought with a large enough effect; inconclusive = small, poorly fitted or top-dose-only effect, or another doubt; inactive = no such curve, though single readings can be large; an effect the other way counts as inactive or inconclusive.

C/C(=N\NC(=O)c1cc2ccccc2cc1O)c1cc2ccccc2o1	EPAC1 antag 50µM, USP1 inh inconclusive
O=C1C(SCCO)=C(SCCO)C(=O)c2ccccc21	EPAC1 antag inconclusive, USP1 inh 6.3µM
CC[N+]1(C)CCC(=C2c3ccccc3CC(=O)c3sccc32)CC1 (stereo not drawn)	none
Cc1nc2ccccc2n2c(O)c(CC(=O)O)cc12	USP1 inh inconclusive, EPAC2 ag 112µM, EPAC1 ag inconclusive
CC(C)OC1(c2ccccc2)OC(=O)c2ccccc21 (stereo not drawn)	EPAC2 antagonist 35µM
O=C1C=C(N2CCOCC2)c2ccccc2C1=O	EPAC1 antag 10µM, EPAC2 antagonist inconclusive, USP1 inh 3.2µM
COc1cc(OC)c(NC(=O)Cn2c(SCc3ccccc3F)nc3cccnc32)cc1Cl	none (no result: EPAC1 antag, EPAC2 antagonist, EPAC2 ag, EPAC1 ag)
COc1cc(Cl)c(C)cc1NC(=O)CSc1cc(Cl)ccc1Cl	EPAC1 antag 25µM
COc1cc(Br)c(C(=O)c2nccc3cc(OC)c(OC)cc23)cc1OC	USP1 inh 10µM
CCCCc1c(-c2ccccc2F)ncn1CCc1ccccc1OC	EPAC2 antagonist 42µM (no result: USP1 inh)
CC(=O)N1CCc2nc3sc(C(=O)c4ccc(F)cc4)c(N)c3c(C(F)(F)F)c2C1	none (no result: EPAC1 antag, EPAC2 antagonist, EPAC2 ag, EPAC1 ag)
CC(=Cc1ccccc1)C=C1SC(=S)N(CCCC(=O)Nc2ccc(C(=O)O)cc2)C1=O	EPAC1 antag inconclusive, EPAC1 ag inconclusive (no result: USP1 inh)
CC1(C)CC(=O)c2c(O)cc(OCC(=O)N3CCN(c4ccccc4)CC3)cc2O1	none
CCN1C(=O)C(=CC=CN(C)c2ccccc2)SC1=S	USP1 inh inconclusive, EPAC2 ag 89µM, EPAC1 ag inconclusive
Cc1nc2ccccc2n1CCC(=O)O	none
COc1cc2c3nnc(-c4ccc(F)cc4)c-3cn(Cc3cccc(C)c3)c2cc1OC	USP1 inh 32µM, EPAC2 ag inconclusive
CCOC(=O)c1c(CSc2ccccc2)n(C)c2cc(Br)c(OC)c(O)c12	none
O=C(CSc1nnc(SCc2ccc(Cl)cc2)s1)N/N=C/c1ccc(C(=O)O)cc1	EPAC2 antagonist 45µM
CCN(CC(=O)Nc1ccc(NC(C)=O)cc1)C(=O)CN1C(=O)C2CCCCC2C1=O (stereo not drawn)	none
CC(=O)Nc1ccc(NC2=C(Cl)C(=O)c3ccccc3C2=O)cc1	USP1 inh inconclusive
Cc1cccc(C(=O)Nc2cccc(C(=O)Nc3cc(C)ccn3)c2)c1	EPAC1 antag inconclusive
Cc1ccc(NC(=O)CCNC(=O)c2ccc([N+](=O)[O-])cc2)cc1C	none
Cn1c(SCC(=O)NC2CCCCC2)nnc1C(F)(F)F	none
CN(C)CCCN(C(=O)c1ccc(S(=O)(=O)N(C)C2CCCCC2)cc1)c1nc2ccc(F)cc2s1	none
COc1cc(NCCCC(C)N)c2ncccc2c1 (stereo not drawn)	EPAC1 antag inconclusive, USP1 inh 5µM
O=C(O)c1cccc(NC2=C(N3CCOCC3)C(=O)c3ccccc3C2=O)c1	USP1 inh 32µM
CSC1=NC2(CCN(C(=O)NC3CCCCC3)CC2)N=C1c1ccc(C)c(C)c1	none (no result: EPAC1 antag, EPAC2 antagonist, EPAC2 ag, EPAC1 ag)
O=C1/C(=C/c2ccccc2)CCCc2ccccc21	none
COc1cc2c3nnc(-c4ccc(F)cc4)c-3cn(Cc3cccc(F)c3)c2cc1OC	EPAC1 antag inconclusive, USP1 inh inconclusive
COc1cc(/C=C2\SC(=O)N(c3ccccc3Cl)C2=O)cc([N+](=O)[O-])c1O	EPAC1 antag 79µM, EPAC2 antagonist inconclusive
CC(NC1=CC(=O)c2cccnc2C1=O)C(O)c1ccccc1 (stereo not drawn)	EPAC1 antag inconclusive, EPAC2 antagonist inconclusive, USP1 inh 5.6µM
Cc1ccc(SC/C(O)=C(\C#N)c2nc3ccccc3s2)cc1	EPAC2 ag 10µM
CCCOc1ccc(C(=O)Nc2ccc3oc(-c4ccc(N(C)C)cc4)nc3c2)cc1	none (no result: EPAC1 antag, EPAC2 antagonist, EPAC2 ag, EPAC1 ag)
Cc1ccc(Cn2nc3c4cc(F)ccc4n(Cc4ccc(F)cc4)cc-3c2=O)cc1	none
COCCCNC(=O)CSc1nc2cc3c(cc2c(=O)n1CCCC(=O)NCc1ccc2c(c1)OCO2)OCO3	none (no result: EPAC1 antag, EPAC2 antagonist, EPAC2 ag, EPAC1 ag)
COc1cc(/C=C2/C(=O)NN(c3ccc(Cl)c(Cl)c3)C2=O)cc([N+](=O)[O-])c1O	EPAC1 antag inconclusive, USP1 inh inconclusive

Source: PubChem BioAssay
